KB-3-1 tox: qHTS assay for MDR1-selective chemotherapeutics: Primary screen using the parental adenocarcinoma cell KB-3-1 | Potency, µM (series often up to 46.1 µM), hits mostly cytotoxic | 400,000 tested, 1.4% active | KB-3-1 viability, CellTiter-Glo ATP luminescence, 72 h; further: on the % scale 0 is the no-effect control and ±100 the full control effect; nearly all actives have a fitted effect of over 60% in size
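Cells are dispensed, compounds pinned in, plates held at 37 °C for 72 h, then CellTiter-Glo is added and luminescence read after 10 minutes. Cell line: parental KB-3-1 in phenol-red-free DMEM, 10% FBS.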
KB-V1 cytotox: qHTS assay for MDR1-selective chemotherapeutics: Primary screen using the drug-selected MDR subline cells KB-V1; KB-V1 MDR cells viability, CellTiter-Glo, 72 h; Potency, µM (top dose mostly 46.1 µM), hits mostly cytotoxic; 400,000 tested, 3.4% active; AID 1347076, 2019; further: on the % scale 0 is the no-effect control and ±100 the full control effect; nearly all actives have a fitted effect of over 60% in size
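KB-V1 cells (P-gp-expressing MDR subline of KB-3-1) in phenol-red-free DMEM with 10% FBS were exposed to library compounds over a concentration series for 72 h at 37 degrees C. Viability read by CellTiter-Glo luminescence; concentration-effect curves fitted after normalization.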
MCF10A rereplic: A quantitative high throughput screen for small molecules that induce DNA re-replication in MCF 10a normal breast cells; 350,000 tested, 2.9% active; MCF 10A DNA re-replication, Hoechst nuclear intensity, 48 h; Potency, µM (doses to about 46.1 µM), for the others: top-dose activity, positive = re-replication, hits mostly activators; further: % of control where 0% means no effect; nearly all actives have a fitted effect of over 50% in size
ELG1 repair inh: qHTS screen for small molecules that inhibit ELG1-dependent DNA repair in human embryonic kidney (HEK293T) cells expressing luciferase-tagged ELG1. 330,000 tested, 2.3% active. HEK293T ELG1-luciferase reporter, luminescence, 16 h; DNA damage induced by 5-fluorouridine. Potency, µM (titrated, usually from 46.1 µM), for the others: top-dose activity change, negative = inhibition, hits mostly inhibitors. AID 504467, 2011; further: on the % scale 0 is the no-effect control and ±100 the full control effect; nearly all actives have a fitted effect of over 55% in size
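5-Fluorouridine DNA damage + compound/DMSO, 2,000 cells/well, 16 h, 37 °C/5% CO2. ONE-Glo, 30 min RT, luminescence. Readout = decrease in reporter signal.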
SW480 rereplic: A quantitative high throughput screen for small molecules that induce DNA re-replication in SW480 colon adenocarcinoma cells. SW480 DNA re-replication, Hoechst DNA content imaging, 48 h. Potency, µM (highest dose often 46.1 µM), for the others: at the top dose re-replication activation, usual class: activators. 340,000 tested, 1.8% active. AID 624297, 2012; further: % of control where 0% means no effect; nearly all actives have a fitted effect of over 55% in size
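Quantitative HTS format with DMSO vehicle controls; 48 hr drug incubation at 37 C, then 40 min Hoechst staining and scanning imager measurement at 405 nm excitation.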
The depositor's hits bear a star. Shown are actives, neighbours in structure and some others; about 8.1% of the full set was active somewhere. The call rests on the fitted dose curve; in most records, active means well fitted curve in the direction sought with a large enough effect; inconclusive means small, poorly fitted or top-dose-only effect, or another doubt; inactive means no such curve, though single readings can be large; an effect the other way counts as inactive or inconclusive. Potency means the concentration at half of the fitted maximal effect.

Screening CCSc1nc(C2CC2)cc(-c2cccs2)c1C#N returned KB-3-1 tox inactive, KB-V1 cytotox inactive, MCF10A rereplic inconclusive, ELG1 repair inh inconclusive and SW480 rereplic inconclusive.
For CCN(CC)c1ccc(/C=C2\C=Cc3ccccc32)cc1 the results were KB-3-1 tox inconclusive and KB-V1 cytotox inactive.
Screening Cc1cccc(NC(=O)COc2ccc(-c3nn(C)c(=O)c4ccccc34)cc2)c1 returned KB-3-1 tox inactive, KB-V1 cytotox inconclusive, MCF10A rereplic inconclusive, ELG1 repair inh 15µM* and SW480 rereplic 16%.
Screening COc1ccc(-c2onc(C)c2-c2cnn(-c3ccccc3)c2)c(O)c1C returned KB-3-1 tox inactive, KB-V1 cytotox inactive, MCF10A rereplic inconclusive, ELG1 repair inh inconclusive and SW480 rereplic inconclusive.
For Cc1ccc(-c2nnc(Nc3ccc(Br)cc3)c3ccccc23)cc1S(=O)(=O)NCC1CCCO1 (stereo not given) the results were KB-3-1 tox inactive and KB-V1 cytotox inactive.
`COc1ccccc1N1CCN(C(=O)CSc2nc3ccccc3o2)CC1` gave KB-3-1 tox inactive, KB-V1 cytotox 21µM*, MCF10A rereplic inconclusive, ELG1 repair inh 11% and SW480 rereplic -1%.
`CC1(C)CC(N2CCOCC2)=CC(=[N+]2CCOCC2)C1` gave KB-3-1 tox inactive, KB-V1 cytotox inactive, MCF10A rereplic -35%, ELG1 repair inh 5% and SW480 rereplic 6%.
Screening O=C(CSc1ncc(-c2ccccc2)[nH]1)Nc1cccc(Br)c1 returned KB-3-1 tox inactive and KB-V1 cytotox inactive.
`COc1cc(OC)cc(-c2c(-c3cccs3)c3cc(-c4ccc(OC)c(OC)c4)ccc3n2C)c1` gave KB-3-1 tox inactive, KB-V1 cytotox inactive, MCF10A rereplic 16µM*, ELG1 repair inh -11% and SW480 rereplic 10%.
For COc1cc2sc3ccc(-c4ccc5[nH]ccc5c4)cc3c(=O)c2cc1OC the results were KB-3-1 tox inactive, KB-V1 cytotox inconclusive, MCF10A rereplic 17% and SW480 rereplic inconclusive.
`O=C(CSc1nnc(-c2ccc(Cl)cc2)n1-c1ccccc1)N/N=C/c1ccccc1C(=O)O` gave KB-3-1 tox inactive, KB-V1 cytotox inactive, MCF10A rereplic 18%, ELG1 repair inh 6% and SW480 rereplic inconclusive.
`COc1cc(OC)cc(-c2c(-c3cccs3)c3cc(-c4cnc(N)nc4)ccc3n2C)c1` gave KB-3-1 tox inconclusive, KB-V1 cytotox inconclusive, MCF10A rereplic 23µM*, ELG1 repair inh -29% and SW480 rereplic inconclusive.
Screening CN(C)c1ccc(/C=N/NC(=O)CN(c2cccc(Cl)c2)S(C)(=O)=O)cc1Br returned KB-3-1 tox inactive, KB-V1 cytotox inactive, MCF10A rereplic 8%, ELG1 repair inh 21µM* and SW480 rereplic -6%.
O=c1nc(Nc2ccccc2)oc2ccccc12 was read as KB-3-1 tox inactive, KB-V1 cytotox inconclusive, MCF10A rereplic 0%, ELG1 repair inh inconclusive and SW480 rereplic 2%.
Screening CSCC[C@H](NC(=O)OC(C)(C)C)c1nnc(SCc2ccc(F)cc2)o1 returned KB-3-1 tox inactive, KB-V1 cytotox 21µM*, MCF10A rereplic inconclusive, ELG1 repair inh inconclusive and SW480 rereplic 2%.
Cc1ccc(F)cc1NC(=O)c1ccc(NS(=O)(=O)c2ccc(Br)s2)cc1 was read as KB-3-1 tox inactive, KB-V1 cytotox 16µM*, MCF10A rereplic inconclusive, ELG1 repair inh 1% and SW480 rereplic inconclusive.
`Clc1cccc(-c2nc(-c3ccccn3)no2)c1` gave KB-3-1 tox inconclusive, KB-V1 cytotox inactive, MCF10A rereplic -5%, ELG1 repair inh inconclusive and SW480 rereplic -13%.
Screening CCOC(=O)[C@]12CCC=C1N(Cc1ccc3c(c1)OCO3)C(=O)[C@H](CC(=O)NCCCOC)C2 returned KB-3-1 tox inactive and KB-V1 cytotox inactive.
CCCCN(CC(=O)NCc1ccc(Cl)cc1)S(=O)(=O)c1ccc2c(c1)OCCO2 was read as KB-3-1 tox inactive, KB-V1 cytotox 12µM*, MCF10A rereplic inconclusive, ELG1 repair inh 0% and SW480 rereplic -2%.
Screening Cc1ccc(C)c(OCCCN2CCCC2)c1 returned KB-3-1 tox inactive, KB-V1 cytotox inactive, MCF10A rereplic 2%, ELG1 repair inh -4% and SW480 rereplic -1%.
Screening O=[N+]([O-])c1ccc(/C=N/n2cnc3ccccc32)s1 returned KB-3-1 tox inconclusive, KB-V1 cytotox inconclusive, MCF10A rereplic inconclusive, ELG1 repair inh inconclusive and SW480 rereplic 4.1µM*.
For CCCn1c(NC(=O)c2ccc([N+](=O)[O-])o2)nc2ccccc21 the results were KB-3-1 tox inactive, KB-V1 cytotox inconclusive, MCF10A rereplic inconclusive, ELG1 repair inh inconclusive and SW480 rereplic 21µM*.
Screening Cc1onc(-c2ccccc2Cl)c1C(=O)NCc1cccnc1 returned KB-3-1 tox inactive, KB-V1 cytotox inactive, MCF10A rereplic 12%, ELG1 repair inh -1% and SW480 rereplic 5%.
Cc1cc(Cl)n2nc(C)c(-c3ccc(Cl)cc3)c2n1 was read as KB-3-1 tox inactive, KB-V1 cytotox inactive, MCF10A rereplic 16µM*, ELG1 repair inh 1% and SW480 rereplic inconclusive.
Screening COC(=O)[C@@]1(Cc2ccc(OC)cc2)[C@H]2c3cc(C(=O)N4CCCC4)n(Cc4ccccc4)c3C[C@H]2CN1C(=O)c1ccccc1 returned KB-3-1 tox inconclusive and KB-V1 cytotox 10µM*.
Screening O=S(=O)(c1ccccc1)c1nc(Nc2cccc(O)c2)sc1Cl returned KB-3-1 tox 16µM*, KB-V1 cytotox inconclusive, MCF10A rereplic 29%, ELG1 repair inh -2% and SW480 rereplic inconclusive.
For COc1ccc(CCNC(=O)c2cc3c(s2)-c2c(C)cccc2OC3)c(OC)c1 the results were KB-3-1 tox inactive and KB-V1 cytotox inactive.
